Assay outcomes from PubChem BioAssay.
TbREL1 primary – TbREL1 RNA ligase inhibitors, primary screen, biochemical, FRET fluorescence | TbREL1 RNA ligation | inhibition, % at 9.66 µM | actives 0.49% (n = 89,000) | AID 1117264, 2014;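 active = inhibition above the mean inhibition across all screened compounds plus 3 SD, cut at about 11% in these data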;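 note: 0% = plate median of test wells and 100% = NSC42067 control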
Target sequence (P86926 whole entry, looked up): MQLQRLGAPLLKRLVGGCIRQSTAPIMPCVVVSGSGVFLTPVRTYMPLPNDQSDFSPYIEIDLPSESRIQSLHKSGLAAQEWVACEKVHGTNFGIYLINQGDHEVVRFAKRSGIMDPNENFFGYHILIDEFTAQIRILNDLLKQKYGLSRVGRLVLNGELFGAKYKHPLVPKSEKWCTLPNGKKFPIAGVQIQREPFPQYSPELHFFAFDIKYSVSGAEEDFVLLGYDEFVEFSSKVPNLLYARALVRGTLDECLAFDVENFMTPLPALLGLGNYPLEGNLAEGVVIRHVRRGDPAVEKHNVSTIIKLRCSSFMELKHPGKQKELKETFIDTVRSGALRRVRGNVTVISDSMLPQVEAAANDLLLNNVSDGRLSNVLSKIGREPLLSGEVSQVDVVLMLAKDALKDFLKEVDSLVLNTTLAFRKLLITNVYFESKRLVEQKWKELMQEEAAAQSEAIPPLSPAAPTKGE
TbREL1 conf – TbREL1 RNA ligase inhibitors, confirmation, biochemical, FRET fluorescence, triplicate; shares compounds with TbREL1 primary; TbREL1 RNA ligation; inhibition, % at 9.66 µM; actives 37% (n = 390); AID 1117282, 2014;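 active = mean inhibition across replicates above a set limit taken from the earlier primary screen, cut at about 11% in these data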;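 note: 0% = REL1 with substrate and DMSO and 100% = REL1 plus control inhibitor NSC42067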
Numbers without * were called inactive. This excerpt belongs to a sample that is enriched for hits.

SMILES	TbREL1 primary	others
COC(=O)C1=C(c2ccc(OC(F)(F)F)cc2)C[C@@H]2CC[C@H]1N2C(=O)N1CCCC1	6.8
C=C[C@@H]1C[C@@]1(C)[C@@H](NP(=O)(c1ccccc1)c1ccccc1)c1ccccc1	0.5
COC(=O)C1=C(c2cccc(C#N)c2)C[C@@H]2CC[C@H]1N2C(=O)N1CCc2cc(OC)c(OC)cc2C1	-2.8
Cc1ccc(NC2=NCCCS2)cc1Cl	-2.5
CN1CCN(c2ccc(N)cc2)CC1	16.8*	TbREL1 conf=11.0
Cc1cc(N2CCNC[C@@H]2C)ccc1N1CCN[C@@H](C)C1	2.0
COC(=O)C1=C(c2cccc(OC)c2OC)C[C@@H]2CC[C@H]1N2C(=O)NCCO	3.6
Cn1c[n+](C)cc1C(O)c1ccccc1 (centres undefined)	0.9
C[C@@H]1COc2cc(N3CCN(C)CC3)ccc2S(=O)(=O)N1	-1.8
O=C(Cn1nc(-c2ccc(Cl)cc2)ccc1=O)N1CCC2(CC1)OCCO2	-5.7
O=C1NC(=O)C(=Cc2ccc(OCC(=O)N3CCOCC3)cc2)C(=O)N1	-2.6
CCC(CC)N1CCN(C(=O)Cc2ccccc2)CC1	5.6
NP(=O)(OCCCc1ccccc1)Oc1ccccc1Cl (centres undefined)	0.3
CCC(C)NC(=O)c1c(N)n(CCCOC)c2nc3ccccc3nc12 (centres undefined)	44.5*	TbREL1 conf=35.9*
CCC(C)NC(=O)c1c(N)n(CC2CCCO2)c2nc3ccccc3nc12 (centres undefined)	37.3*	TbREL1 conf=28.9*
CC(c1ccccc1)n1cncc1C(=O)N1CCCC1=O (centres undefined)	1.7
Cc1cc(O)c2c(c1)C(=O)[C@@]13C(=C2O)C(=O)[C@H]2C(O)[C@@H]1[C@H]1C(O)[C@@H]3C(=O)C3=C(O)c4c(O)cc(C)cc4C(=O)[C@@]312 (some centres undefined)	32.3*	TbREL1 conf=62.9*
CC(C)(C)C(=O)N1Cc2cc(-c3cccc(F)c3)ccc2-n2nncc2C1	-1.8
CC(=O)C1C2c3ccccc3O[C@@]1(C)N=c1s/c(=C/c3ccoc3)c(=O)n12 (some centres undefined)	-1.2
CCCCn1c(O)c(C(C)=Nc2ccc3c(c2)CCC3)c(=O)[nH]c1=O	-1.4
CN1CCN(c2ccc(NC(=O)C(C)(C)C)cc2)CC1	-1.3
COc1ccc(/C=N/N=C(/N)N[N+](=O)[O-])c(OC)c1	1.2
N/C(=N\N=C/c1ccc(-c2ccc(O)c(C(=O)O)c2)o1)N[N+](=O)[O-]	48.6*	TbREL1 conf=16.9*
COc1ccc(-c2ccc3c(c2)CN(c2cccc(Cl)c2)Cc2cnnn2-3)cc1	15.4*	TbREL1 conf=5.3
O=c1[nH]c2ccccc2n1C1CCN(C(c2ccccc2OC(F)(F)F)c2nnnn2-c2ccc3c(c2)OCCO3)CC1 (centres undefined)	1.8
C[C@]12CCC3C(CC[C@H]4C[C@@H](O)CC[C@]34C)C1C[C@@H](O)[C@@H]2O (some centres undefined)	5.1
Clc1cccc(N2Cc3cc(N4CCOCC4)ccc3-n3nncc3C2)c1	-1.3
Cc1cccn2c(NCC3CCCO3)c(C(C)C)nc12 (centres undefined)	-0.8
CN(C)CC1CCCCC1OC(=O)Cc1ccc(Cl)c([N+](=O)[O-])c1 (centres undefined)	-2.1
CCC(C)OC(=O)c1c(N)n(Cc2cccs2)c2nc3ccccc3nc12 (centres undefined)	6.8
